Measurements reported in PubChem BioAssay AID1645838 (ICCB-Longwood Screening Facility, Harvard Medical School, 2021).
Several values for one entry are separate records, joined by “and”; a condition that tells them apart may be missing. Equal values may be shown once. The campaign covered roughly 2,000 compounds. About 100 (5%) were called active. Cut-off read from the data, not from the text of the source: active = z-score above about 2; inactive = the rest. This excerpt belongs to a sample that is enriched for actives.

Experiment: modulators of mitochondrial supercomplex assembly, cell-based, luminescence, Hoechst nuclei count (AID 1645838);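 note: control cybrid cells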;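 for z-score: higher means more mitochondrial supercomplex formation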
Conditions: Cells, luminescence/Hoechst cell count ratio, supercomplex reporter; for z-score: stronger effect = higher value; for cell count: measured here: cell number, Hoechst nuclei count
[1] = library stock concentration (final well concentration not given) 80 uM
[2] = library stock concentration (final well concentration not given) 400 uM
[3] = library stock concentration (final well concentration not given) 2 mM
[4] = library stock concentration (final well concentration not given) 10 mM
[5] = library stock concentration (final well concentration not given) 46 uM
[6] = library stock concentration (final well concentration not given) 278 uM
[7] = library stock concentration (final well concentration not given) 1.67 mM

Structure (SMILES): CCCCC/C=C\C/C=C\C/C=C\C/C=C\CCCC(=O)N[C@H](C)CO
- z-score: -0.466 (inactive)
- cell count: 6100

Structure (SMILES): CCCCC/C=C\C/C=C\C/C=C\C/C=C\CCCC(=O)N[C@@H](C)CO
- z-score: 0.0527 (inactive)
- cell count: 5800

Structure (SMILES): CCCCC/C=C\C/C=C\C/C=C\C/C=C\CCCC(=O)NC(CO)CO
- z-score: 4 (active)
- cell count: 4470

Structure (SMILES): CNCCCCCCN(C)N(O)N=O
- z-score: 0.0102 (inactive)
- cell count: 6050

Structure (SMILES): CCCCCCC(=O)O[C@H]1CC[C@H]2[C@@H]3C=CC4=CC(=O)CC[C@]4(C)[C@H]3CC[C@]12C
- z-score: -0.283 (inactive)
- cell count: 5360

Structure (SMILES): COC1C(OC(=O)NC(=O)CCl)CC[C@]2(CO2)[C@@H]1[C@@]1(C)OC1CC=C(C)C (stereo not given in full)
- z-score [1]: -0.0262 (inactive)
- z-score [2]: 0.199 (inactive)
- z-score [3]: 1.06 (inactive)
- z-score [4]: 2.72 (active)
- cell count [1]: 3980
- cell count [2]: 3760
- cell count [3]: 3110
- cell count [4]: 1800

Structure (SMILES): c1cc2cc(N3CCNCC3)ccc2cn1
- z-score: 0.406 (inactive)
- cell count: 4610

Structure (SMILES): CCCCC/C=C\C/C=C\C/C=C\C/C=C\CCCC(=O)NCCc1ccc(O)c(O)c1
- z-score: 0.0355 (inactive)
- cell count: 5380

Structure (SMILES): CS(=O)CCCCN=C=S (stereo not given)
- outcome (library stock 10 mM): inactive; censored for cell count
- z-score [1]: -0.41 (inactive)
- z-score [2]: -0.338 (inactive)
- z-score [3]: 0.15 (inactive)
- cell count [1]: 6580
- cell count [2]: 6460
- cell count [3]: 5610

Structure (SMILES): CCCCCCC(=O)CCCCCC/C=C/C[C@@H](O)[C@H](O)[C@@](N)(CO)C(=O)O
- z-score: 5.47 (active)
- cell count: 4740

Structure (SMILES): CCCCC/C=C\C/C=C\CCCCCCCC(=O)NCCO
- outcome: inactive; censored for cell count

Structure (SMILES): CCCCCCCC/C=C\CCCCCCCC(=O)N[C@H](C)CO
- z-score: 0.127 (inactive)
- cell count: 5170

Structure (SMILES): CCCCC/C=C\C/C=C\C/C=C\C/C=C\CCCC(=O)Nc1ccc([N+](=O)[O-])cc1
- z-score: -0.128 (inactive)
- cell count: 5210

Structure (SMILES): CCCCC/C=C\C/C=C\C/C=C\C/C=C\CCCC(=O)NCCc1c[nH]c2ccc(O)cc12
- z-score: 1.36 (inactive)
- cell count: 5300

Structure (SMILES): O=NN(O)N1CCC[C@H]1C(=O)O
- z-score: -0.00248 (inactive)
- cell count: 5130

Structure (SMILES): CN=C(NS(=O)(=O)c1ccc(Cl)cc1)N1C[C@@H](c2ccccc2)C(c2ccc(Cl)cc2)=N1
- z-score: -0.26 (inactive)
- cell count: 5290

Structure (SMILES): Cc1sc2c(c1C)C(c1ccc(Cl)cc1)=NC(CC(=O)Nc1ccc(O)cc1)c1nnc(C)n1-2 (stereo not given)
- z-score [1]: 1.4 (inactive)
- z-score [2]: 3.81 (active)
- z-score [3]: 7.81 (active)
- z-score [4]: 8.99 (active)
- cell count [1]: 5230
- cell count [2]: 4010
- cell count [3]: 2830
- cell count [4]: 2330

Structure (SMILES): Cc1sc2c(c1C)C(c1ccc(Cl)cc1)=NC(CC(N)=O)c1nnc(C)n1-2 (stereo not given)
- z-score [5]: 0.632 (inactive)
- z-score [6]: 2.69 (active)
- z-score [7]: 7.71 (active)
- z-score [4]: 10.6 (active)
- cell count [5]: 5970
- cell count [6]: 4460
- cell count [7]: 2880
- cell count [4]: 2360

Structure (SMILES): Cc1sc2c(c1C)C(c1ccc(Cl)cc1)=NC(CC(=O)OC(C)(C)C)c1nnc(C)n1-2 (stereo not given)
- z-score [1]: 1.22 (inactive)
- z-score [2]: 2.15 (active)
- z-score [3]: 4.36 (active)
- z-score [4]: 5.69 (active)
- cell count [1]: 5120
- cell count [2]: 4600
- cell count [3]: 3540
- cell count [4]: 2860

Structure (SMILES): C[N@@+]1(CC2CC2)CC[C@]23c4c5ccc(O)c4OC2C(=O)CC[C@@]3(O)C1C5 (stereo not given in full)
- z-score [1]: 0.853 (inactive)
- z-score [2]: 0.439 (inactive)
- z-score [3]: 1.12 (inactive)
- z-score [4]: 0.0218 (inactive)
- cell count [1]: 4560
- cell count [2]: 4560
- cell count [3]: 3990
- cell count [4]: 4440

Structure (SMILES): CN=C(NS(=O)(=O)c1ccc(Cl)cc1)N1CC(c2ccccc2)C(c2ccc(Cl)cc2)=N1 (stereo not given)
- z-score: 0.263 (inactive)
- cell count: 4560

Structure (SMILES): CCCC(=O)N[C@H]1CCOC1=O
- z-score: -0.00429 (inactive)
- cell count: 5280

Structure (SMILES): O=C1C(=O)c2cccc3cccc1c23
- outcome (library stock 10 mM): inactive; censored for cell count
- z-score [1]: -0.293 (inactive)
- z-score [2]: -0.13 (inactive)
- z-score [3]: 0.0237 (inactive)
- cell count [1]: 5390
- cell count [2]: 5120
- cell count [3]: 4940

Structure (SMILES): CCCCC/C=C\C/C=C\C/C=C\C/C=C\CCCC(=O)OCCN
- z-score: -1.23 (inactive)
- cell count: 5760

Structure (SMILES): COc1nc(C)nc(NC(=O)NS(=O)(=O)c2ccccc2Cl)n1
- z-score [5]: 0.223 (inactive)
- z-score [6]: 0.421 (inactive)
- z-score [7]: 0.438 (inactive)
- z-score [4]: 0.591 (inactive)
- cell count [5]: 6660
- cell count [6]: 6640
- cell count [7]: 6690
- cell count [4]: 6980

Structure (SMILES): NC(=NCCCC(N)C(=O)O)N[N+](=O)[O-] (stereo not given)
- z-score [5]: -0.276 (inactive)
- z-score [6]: -0.202 (inactive)
- z-score [7]: -0.093 (inactive)
- z-score [4]: -0.00821 (inactive)
- cell count [5]: 5020
- cell count [6]: 4960
- cell count [7]: 5010
- cell count [4]: 4490

Structure (SMILES): O=C(NC(COc1ccc2[nH]c(=O)[nH]c2c1)c1ccccc1)c1cccn(Cc2ccc(F)c(F)c2)c1=O (stereo not given)
- z-score [1]: -0.974 (inactive) and -0.18 (inactive)
- z-score [2]: -0.76 (inactive) and -0.318 (inactive)
- z-score [3]: -0.629 (inactive) and -0.22 (inactive)
- z-score [4]: -0.746 (inactive) and -0.664 (inactive)
- cell count [1]: 5360 and 6280
- cell count [2]: 4530 and 6370
- cell count [3]: 5030 and 6190
- cell count [4]: 4470 and 5840

Structure (SMILES): CCCN(CCCN)N(O)N=O
- z-score: 0.0434 (inactive)
- cell count: 5220

Structure (SMILES): COc1ccc2cc(C(C#N)OC(=O)OCC3OC3c3ccccc3)ccc2c1 (stereo not given)
- z-score: -0.334 (inactive)
- cell count: 4870

Structure (SMILES): CCCCCCCCCCCCCCCCOC[C@@H](O)COP(=O)([O-])OCC[N+](C)(C)C
- z-score: -1.65 (inactive)
- cell count: 5770

Structure (SMILES): CCCC[C@@H](C)C(OC(=O)C[C@@H](CC(=O)O)C(=O)O)C(C[C@@H](C)C[C@H](O)CCCC[C@@H](O)C[C@H](O)[C@H](C)N)OC(=O)C[C@@H](CC(=O)O)C(=O)O (stereo not given in full)
- z-score: -0.0113 (inactive)
- cell count: 5860

Structure (SMILES): NCCc1c(Cl)cccc1Cl
- z-score [1]: 0.124 (inactive)
- z-score [2]: 0.256 (inactive)
- z-score [3]: 0.163 (inactive)
- z-score [4]: -0.533 (inactive)
- cell count [1]: 5290
- cell count [2]: 5420
- cell count [3]: 5540
- cell count [4]: 5250

Structure (SMILES): CCCCCCCCCCCCCCCC(=O)OC[C@H](COP(=O)([O-])OCC[N+](C)(C)C)OC(=O)CCCC=O
- z-score: 0.248 (inactive)
- cell count: 4750

Structure (SMILES): Cc1nc(-c2ccc(-c3ccc(C(=O)N4CCc5cc6c(cc54)C4(CCN(C)CC4)CO6)cc3)c(C)c2)no1
- z-score [1]: -0.255 (inactive)
- z-score [2]: 0.0819 (inactive)
- z-score [3]: -0.0801 (inactive)
- z-score [4]: 3.86 (active)
- cell count [1]: 5300
- cell count [2]: 5160
- cell count [3]: 5100
- cell count [4]: 1770

Structure (SMILES): CC1CNCCc2ccc(Cl)cc21 (stereo not given)
- z-score [1]: -0.315 (inactive)
- z-score [2]: -0.24 (inactive)
- z-score [3]: -0.135 (inactive)
- z-score [4]: -0.0867 (inactive)
- cell count [1]: 6030
- cell count [2]: 5570
- cell count [3]: 5830
- cell count [4]: 5720
